For 31 molecules, Potency results are on record in PubChem BioAssay AID624173 (National Center for Advancing Translational Sciences (NCATS), 2012).

The campaign covered roughly 410,000 compounds. About 490 (0.12%) were called active. About 1% were inconclusive and are not listed. Calls follow the shape of the dose curve; as a rule, active = well fitted inhibition curve with a large enough effect; inconclusive = small, poorly fitted or top-dose-only effect; inactive = flat fitted curve, though single readings scatter. What follows is part of a selection rich in actives, with near analogues and random picks from the rest. Where a call stands in place of a potency, no number is given.
Potency is read from the fitted curve at half-maximal effect.

This test deals with pyruvate kinase (Trypanosoma brucei) (UniProt Q57TT1). Briefly: qHTS of Trypanosoma Brucei Inhibitors. Also: nearly all actives have a fitted effect of over 50% in size. To be noted: TbPYK enzyme, Kinase-Glo Plus ATP luminescence, 45 min; series mostly up to 76.8 µM. From the text:
Members of the Trypanosomatidae family of parasitic protozoans cause a spectrum of diseases throughout the tropical and subtropical world. Sleeping sickness, caused by two subspecies of Trypanosoma brucei, is endemic to areas of sub-Saharan Africa, while Chagas' disease, a manifestation of Trypanosoma cruzi infection, is prevalent throughout Central and South America. In addition, many species of Leishmania are responsible for a range of cutaneous and visceral diseases, causing ulcers, destructive lesions and kalaazar, a lethal infection of the viscera. These diseases cause severe public health and economic burdens on populations that are often already caught in a tragic cycle of poverty, poor nutrition and disease. Collectively, parasites of the trypanosomatid family infect 30 million people worldwide (~500 million live in endemic areas), and account for ~130K deaths annually. Existing treatments have developed little in the past 50 years, and suffer from toxicity, poor efficacy and resistance; the goal of this project is to develop lead drugs that will be suitable for entry into pre-clinical trials.
Glycolysis in axenically cultured T. cruzi, representing the intracellular pathogenic stage, is also essential for these parasites. {Engel, 1987} This project aims to discover and optimize selective inhibitors of the glycolytic enzyme pyruvate kinase (PYK) from Trypanosoma brucei, the parasite that causes sleeping sickness. […] Trypanosomatid PYKs show significant differences from their human counterparts including only 47-50% sequence identity and different allosteric and activation properties.{Callens, 1992} To this end, a qHTS was done against the MLSMR to discover inhibitors.
NIH Molecular Libraries Probe Production Network [MLPCN]
NIH Chemical Genomics Center [NCGC]
PI Name: Malcolm Walkinshaw, University of Edinburgh
2 uL of TbPYK/substrate buffer (columns 1-3, 5-48) are dispensed into Greiner white solid bottom 1536-well assay plates; column 4 receives only TEA buffer as 0x TbPYK controls. Compounds are then transferred via Kalypsys pin tool equipped with 1536-pin array (10 nL slotted pins, V&P Scientific, San Diego, CA). Following addition of compound, 2 uL of ADP (130 uM final concentration, all columns) is added to initiate the reaction. The plates are then incubated at room temperature for 45 minutes. Kinase-Glo Plus reagent is added (3 uL) and plates incubated for 10 minutes, before being transferred to a ViewLux high-throughput CCD imager (PerkinElmer) wherein single end-point measurements of luminescence are acquired using a clear filter. All reagents are diluted in an assay buffer consisting of 50 mM TEA (pH 7.2), 100 mM KCl, 10 mM MgCl2, 0.05% BSA and 0.01% Tween-20.
All screening operations will be performed on a fully integrated robotic system (Kalypsys, San Diego, CA) containing one RX-130 and two RX-90 anthropomorphic robotic arms (Staeubli, Duncan, SC). Library plates will be screened starting from the lowest and proceeding to the highest concentration. Vehicle-only plates, with DMSO being pin-transferred to columns 5-48, will be inserted uniformly at the beginning and the end of each library in order to monitor and record any shifts in the background, which can be affected by reagent dispensers or loss in enzyme activity over time. Screening data will be corrected, normalized, and concentration-effect relationships will be derived by using publicly-available curve fitting algorithms developed in-house (http://ncgc.nih.gov/pub/openhts).
For orientation: In qHTS, concentration-response curves come from the screen itself.
Regarding `c1csc(CN2CC3(CCNCC3)C2)n1`, the Potency entry was “inactive”.
For `COc1ccccc1CN1CC2(CCN(S(=O)(=O)c3ccccc3)CC2)C1` the value was “inactive”.
For `O=C(c1ccco1)N1CCC[C@@]2(CCN(Cc3nccs3)C2)C1` the value was “inactive”; for `O=C(c1ncn2c1c(=O)[nH]c1ccccc12)N1CCc2ccccc2C1`, “inactive”; for `CC(=O)O[C@]1(C(C)=O)CC[C@@H]2[C@@H]3C=C(C)C4=CC(=O)CC[C@@]4(C)[C@H]3CC[C@]21C`, “inactive”.
In the case of `O=C(c1cc(C(F)(F)F)cc(C(F)(F)F)c1)N1CCC2(CC1)CN(c1ccncc1)C2`, the Potency result was “inactive”.
The same measure for `CCNC[C@H](O)c1cccc(O)c1`: “inactive”.
For `CC(C)NC(=O)N1CCC2(CC1)CCN(C(=O)c1cccn1C)CC2` the value was “inactive”; for `O=P1(N(CCCl)CCCl)NC(OO)CCO1` (stereo unspecified), “inactive”; for `COCCn1c(=O)c(-c2ccc(OC)cc2)nc2cnc(Oc3cccc(Cl)c3)nc21`, “inactive”.
The same measure for `CC(C)(O/N=C(\C(=O)N[C@@H]1C(=O)N2C(C(=O)[O-])=C(C[n+]3ccccc3)CS[C@@H]12)c1csc(N)n1)C(=O)O`: “inactive”; for `COc1ccc(-c2nc3cnc(OC)nc3n(Cc3ccc(F)cc3)c2=O)cc1`: “inactive”.
For the molecule `COc1ccc(-n2c(-c3ccc(OC)c(OC)c3)n[nH]c2=S)cc1`, the Potency was 3.98 µM (active).
As to `N#Cc1cccc(-c2nc3cnc(N4CCNCC4)nc3n(C3CC3)c2=O)c1`, the Potency result is “inactive”.
The same measure for `C=C1C(=CC=C2CCC[C@]3(C)[C@@H]([C@H](C)C=C[C@H](C)C(C)C)CC[C@@H]23)C[C@@H](O)C[C@@H]1O`: “inactive”.
For `CS(=O)(=O)N1CCC2(CC1)CN(Cc1cc(C(F)(F)F)cc(C(F)(F)F)c1)C2` the value was “inactive”; for `S=c1[nH]nc(-c2ccc(Cl)cc2)n1CC1CCCO1` (stereo unspecified), 10 µM (active); for `CS(=O)(=O)N1CCC[C@@]2(CCN(c3ccncc3)C2)C1`, “inactive”.
On to `COCCn1c(=O)c(CCc2ccccc2)nc2cnc(N3CCNCC3)nc21`, for which the Potency result was “inactive”.
For the molecule `CCOc1ccc(N2C(=O)Nc3ccccc3C2(O)C(=O)NCc2ccco2)cc1` (stereo unspecified), the Potency result is “inactive”.
For `C[C@]12CC[C@@H]3c4ccc(O)cc4C[C@@H](CCCCCCCCCS(=O)CCCC(F)(F)C(F)(F)F)C3[C@@H]1CC[C@@H]2O` (stereo partly specified) the value was “inactive”; for `CC(C)(O)c1ccccc1CC[C@H](SCC1(CC(=O)O)CC1)c1cccc(/C=C/c2ccc3ccc(Cl)cc3n2)c1`, “inactive”; for `O=c1c(-c2cc(F)cc(F)c2)nc2cnc(Oc3ccccc3)nc2n1C[C@H]1CCCO1`, “inactive”.
As for `CCn1c(C(C)C)n[nH]c1=S`, the Potency result was “inactive”.
For `O=C(c1cc(C(F)(F)F)cc(C(F)(F)F)c1)N1CCC[C@@]2(CCN(c3ccccn3)C2)C1` the value was “inactive”; for `Cc1ccc(NC(=O)Cn2sc3ccccc3c2=O)cc1`, 7.94 µM (active).
The same measure for `CCc1cc(-c2nnc(SCC(=O)NC3CC3)n2C)cs1`: “inactive”.
For `NC(=O)C(=O)N/N=C/c1ccc([N+](=O)[O-])o1`, the Potency result is “inactive”.
As for `CS(=O)(=O)N1CCC2(CCN(c3ccncc3)CC2)CC1`, the Potency result was “inactive”.
The same measure for `FC(F)(F)C1CCCN(c2nsc3ccccc23)C1` (stereo unspecified): 6.31 µM (active); for `O=C(c1cccc(F)c1)N1CCC2(CCCN(Cc3ccncc3)C2)CC1`: “inactive”.
